Measured values reported in the supplement of paper PMC10720658.
± gives the standard deviation of the averaged measurements.

Each compound was assayed on AEK1 (Tb927.3.2440) (assay: percent reduction in TR-FRET probe signal relative to DMSO control; higher = stronger displacement of ATP-site probe (binding)). Details: 1 µM; incubation time 1 h.

Row | SMILES | percent reduction in TR-FRET probe signal
1 | CC(C)(O)CC(=O)NCCn1ccc2ncnc(Nc3ccc(Oc4cccc(C(F)(F)F)c4)c(Cl)c3)c21 | -2.36 ± 7.6%
2 | CCN(CC)CCCCNc1ncc2cc(-c3cc(OC)cc(OC)c3)c(NC(=O)NC(C)(C)C)nc2n1 | -17.7 ± 31%
3 | Cn1cnc(-c2cc3nccc(Oc4ccc(NC(=S)NC(=O)Cc5ccccc5)cc4F)c3s2)c1 | 10.3 ± 8.6%
4 | CCCCCCCCc1ccc(CCC(N)(CO)CO)cc1.Cl [Fingolimod (FTY720) HCl] | -8.59 ± 6.3%
5 | CC(=O)Nc1cccc(-n2c(=O)n(C3CC3)c(=O)c3c(Nc4ccc(I)cc4F)n(C)c(=O)c(C)c32)c1 | 4.31 ± 12%
6 | CC(C)CC(=O)Nc1n[nH]c2c1CN(C(=O)C1CCN(C)CC1)C2(C)C | -0.07 ± 7.6%
7 | C[C@@]1(C(=O)Nc2ccc(F)nc2)CCCN1c1nc(Nc2cc(C3CC3)[nH]n2)c2cccn2n1 | 23.1 ± 8.1%
8 | COc1cc(Nc2ncc(F)c(Nc3ccc4c(n3)N(COP(=O)(O)O)C(=O)C(C)(C)O4)n2)cc(OC)c1OC [Fostamatinib (R788)] | 31.3 ± 1.3%
9 | COc1cc(Nc2ncc(F)c(Nc3ccc4c(n3)NC(=O)C(C)(C)O4)n2)cc(OC)c1OC.O=S(=O)(O)c1ccccc1 | 85.4 ± 8%
10 | Nc1ccc(-c2ccc3ncc4ccc(=O)n(-c5cccc(C(F)(F)F)c5)c4c3c2)cn1 [Torin 2] | 1.07 ± 4.9%
11 | CC[C@H](Nc1ncnc2[nH]cnc12)c1nc2cccc(F)c2c(=O)n1-c1ccccc1 [CAL-101 (Idelalisib, GS-1101)] | 0.66 ± 12%
